{
  "source": "the supplement of paper PMC8728848",
  "binders": {"B1": {"name": "Neuropilin-1 (Homo sapiens), O14786 (protein)", "chain": "FKCMEALGMESGEIHSDQITASSQYSTNWSAERSRLNYPENGWTPGEDSYREWIQVDLGLLRFVTAVGTQGAISKETKKKYYVKTYKIDVSSNGEDWITIKEGNKPVLFQGNTNPTDVVVAVFPKPLITRFVRIKPATWETGISMRFEVYGCKITDYPCSGMLGMVSGLISDSQITSSNQGDRNWMPENIRLVTSRSGWALPPAPHSYINEWLQIDLGEEKIVRGIIIQGGKHRENKVFMRKFKIGYSNNGSDWKMIMDDSKRKAKSFEGNNNYDTPELRTFPALSTRFIRIYPERATHGGLGLRMELLGCEVE"}},
  "assay_in_all_cases": "glycan array binding signal (z-score within array); higher = stronger binding",
  "settings_in_all_cases": "glycan notation: IUPAC condensed, linker removed",
  "key": {"[1]": {"target": "Fuc(a1-2)Gal(b1-3)GlcNAc(b1-2)Man(a1-3)[Fuc(a1-2)Gal(b1-3)GlcNAc(b1-2)Man(a1-6)]Man(b1-4)GlcNAc(b1-4)GlcNAc", "outline": "(§1)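 Glycan array data were curated from 3228 arrays in the Consortium for Functional Glycomics database and kept only where the protein sequence was available. Glycan names were converted to IUPAC-condensed notation, and columns mapping to the same glycan were averaged. The binding signal is a within-array Z-score, averaged across arrays of the same protein sequence at different concentrations or buffers and across linkers. Negative Z-scores can be read as non-binding.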"}, "[2]": {"target": "Fuc(a1-2)Gal(b1-4)GlcNAc(b1-2)Man(a1-3)[Fuc(a1-2)Gal(b1-4)GlcNAc(b1-2)Man(a1-6)]Man(b1-4)GlcNAc(b1-4)GlcNAc", "outline": "as §1"}, "[3]": {"target": "Fuc(a1-2)Gal(b1-4)[Fuc(a1-3)]GlcNAc(b1-2)Man(a1-3)[Fuc(a1-2)Gal(b1-4)[Fuc(a1-3)]GlcNAc(b1-2)Man(a1-6)]Man(b1-4)GlcNAc(b1-4)GlcNAc", "outline": "as §1"}, "[4]": {"target": "Fuc(a1-2)[Gal(a1-3)]Gal(b1-4)GlcNAc(b1-2)Man(a1-3)[Fuc(a1-2)[Gal(a1-3)]Gal(b1-4)GlcNAc(b1-2)Man(a1-6)]Man(b1-4)GlcNAc(b1-4)GlcNAc", "outline": "as §1"}, "[5]": {"target": "Fuc(a1-2)[GalNAc(a1-3)]Gal(b1-4)GlcNAc(b1-2)Man(a1-3)[GalNAc(a1-3)[Fuc(a1-2)]Gal(b1-4)GlcNAc(b1-2)Man(a1-6)]Man(b1-4)GlcNAc(b1-4)GlcNAc", "outline": "as §1"}, "[6]": {"target": "Fuc(a1-3)[Gal(b1-4)]Glc6S", "outline": "as §1"}, "[7]": {"target": "Fuc(a1-3)[Gal(b1-4)]GlcNAc", "outline": "as §1"}, "[8]": {"target": "Fuc(a1-3)[Gal(b1-4)]GlcNAc(b1-2)Man(a1-3)[Fuc(a1-3)[Gal(b1-4)]GlcNAc(b1-2)Man(a1-6)]Man(b1-4)GlcNAc(b1-4)GlcNAc", "outline": "as §1"}, "[9]": {"target": "Fuc(a1-3)[Gal3S(b1-4)]GlcNAc", "outline": "as §1"}, "[10]": {"target": "Gal(a1-6)Glc", "outline": "as §1"}, "[11]": {"target": "Gal(b1-3)Gal(b1-4)GlcNAc(b1-2)Man(a1-3)[Gal(b1-3)Gal(b1-4)GlcNAc(b1-2)Man(a1-6)]Man(b1-4)GlcNAc(b1-4)GlcNAc", "outline": "as §1"}, "[12]": {"target": "Gal(b1-3)[Neu5Ac(a2-6)]GalNAc", "outline": "as §1"}, "[13]": {"target": "Gal(b1-4)GalNAc(b1-3)[Fuc(a1-2)]Gal(b1-4)GlcNAc", "outline": "as §1"}, "[14]": {"target": "Gal(b1-4)Glc", "outline": "as §1"}, "[15]": {"target": "Gal(b1-4)GlcNAc(b1-2)Man(a1-3)[Man(a1-6)]Man(b1-4)GlcNAc(b1-4)GlcNAc", "outline": "as §1"}, "[16]": {"target": "Gal(b1-4)GlcNAc(b1-3)Gal(b1-4)GlcNAc", "outline": "as §1"}, "[17]": {"target": "Gal3S(b1-4)[Fuc(a1-3)]Glc", "outline": "as §1"}, "[18]": {"target": "Gal4S(b1-4)GlcNAc", "outline": "as §1"}, "[19]": {"target": "Gal6S(b1-4)GlcNAc", "outline": "as §1"}, "[20]": {"target": "GalNAc(b1-4)GlcNAc(b1-2)Man(a1-3)[GalNAc(b1-4)GlcNAc(b1-2)Man(a1-6)]Man(b1-4)GlcNAc(b1-4)GlcNAc", "outline": "as §1"}, "[21]": {"target": "GlcA(b1-6)Gal", "outline": "as §1"}, "[22]": {"target": "GlcNAc(a1-4)Gal(b1-4)GalNAc", "outline": "as §1"}, "[23]": {"target": "GlcNAc(a1-4)Gal(b1-4)GlcNAc(b1-3)Gal(b1-4)GlcNAc", "outline": "as §1"}, "[24]": {"target": "GlcNAc(b1-2)Man(a1-3)[GlcNAc(b1-2)Man(a1-6)]Man(b1-4)GlcNAc(b1-4)GlcNAc", "outline": "as §1"}, "[25]": {"target": "Man(a1-3)[Man(a1-6)]Man(b1-4)GlcNAc(b1-4)GlcNAc", "outline": "as §1"}, "[26]": {"target": "Neu5Ac(a2-3)Gal(b1-3)GalNAc", "outline": "as §1"}, "[27]": {"target": "Neu5Ac(a2-3)Gal(b1-3)[Fuc(a1-4)]GlcNAc(b1-3)Gal(b1-4)[Fuc(a1-3)]GlcNAc", "outline": "as §1"}, "[28]": {"target": "Neu5Ac(a2-3)Gal(b1-4)[Fuc(a1-3)]GlcNAc(b1-6)[Gal(b1-3)]GalNAc", "outline": "as §1"}, "[29]": {"target": "Neu5Ac(a2-6)Gal(b1-4)GlcNAc", "outline": "as §1"}},
  "note": "The sample as a whole holds a higher share of the strongest signals than the screen did.",
  "data": [
    {"binder": "B1", "values": [
      {"measurement": "glycan array binding signal (z-score)", "setting": "[1]", "result": 1.14},
      {"measurement": "glycan array binding signal (z-score)", "setting": "[2]", "result": 5.83},
      {"measurement": "glycan array binding signal (z-score)", "setting": "[3]", "result": 4.73},
      {"measurement": "glycan array binding signal (z-score)", "setting": "[4]", "result": 6.43},
      {"measurement": "glycan array binding signal (z-score)", "setting": "[5]", "result": 5.34},
      {"measurement": "glycan array binding signal (z-score)", "setting": "[6]", "result": 0.455},
      {"measurement": "glycan array binding signal (z-score)", "setting": "[7]", "result": -0.168},
      {"measurement": "glycan array binding signal (z-score)", "setting": "[8]", "result": 10.4},
      {"measurement": "glycan array binding signal (z-score)", "setting": "[9]", "result": -0.158},
      {"measurement": "glycan array binding signal (z-score)", "setting": "[10]", "result": -0.168},
      {"measurement": "glycan array binding signal (z-score)", "setting": "[11]", "result": 6.05},
      {"measurement": "glycan array binding signal (z-score)", "setting": "[12]", "result": -0.23},
      {"measurement": "glycan array binding signal (z-score)", "setting": "[13]", "result": -0.281},
      {"measurement": "glycan array binding signal (z-score)", "setting": "[14]", "result": -0.292},
      {"measurement": "glycan array binding signal (z-score)", "setting": "[15]", "result": -0.228},
      {"measurement": "glycan array binding signal (z-score)", "setting": "[16]", "result": -0.228},
      {"measurement": "glycan array binding signal (z-score)", "setting": "[17]", "result": 0.036},
      {"measurement": "glycan array binding signal (z-score)", "setting": "[18]", "result": -0.235},
      {"measurement": "glycan array binding signal (z-score)", "setting": "[19]", "result": -0.225},
      {"measurement": "glycan array binding signal (z-score)", "setting": "[20]", "result": 0.263},
      {"measurement": "glycan array binding signal (z-score)", "setting": "[21]", "result": -0.189},
      {"measurement": "glycan array binding signal (z-score)", "setting": "[22]", "result": 1.27},
      {"measurement": "glycan array binding signal (z-score)", "setting": "[23]", "result": -0.004},
      {"measurement": "glycan array binding signal (z-score)", "setting": "[24]", "result": -0.176},
      {"measurement": "glycan array binding signal (z-score)", "setting": "[25]", "result": -0.133},
      {"measurement": "glycan array binding signal (z-score)", "setting": "[26]", "result": -0.216},
      {"measurement": "glycan array binding signal (z-score)", "setting": "[27]", "result": 0.065},
      {"measurement": "glycan array binding signal (z-score)", "setting": "[28]", "result": 0.942},
      {"measurement": "glycan array binding signal (z-score)", "setting": "[29]", "result": -0.254}
    ]}
  ]
}
